# Measured values as given in PubChem BioAssay (EPA / NIEHS).
# Activity calls are given as the source filed them. The calls were made as follows: active = hit-call score of the fitted dose curve at least 0.9, where 1 is the maximum; inactive = score below 0.9.
# Test: CCTE_Shafer_MEA_dev_firing_rate_mean: CCTE's Neural Network Formation Assay for Mean Firing Rate, Shafer Lab (AID 2284031);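 as to AC50: curve fitted for loss of firing so AC50 reflects decreased mean firing rate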
# Method: CCTE_Shafer_MEA_dev assay is conducted using Axion Biosystems 48 well microelectrode array (MEA) plates and Maestro recording system. Each well of the MEA plate contains a grid of 16 microelectrodes embedded in the culture surface. Electrically active cells, such as neurons, can be cultured over the electrodes, and electrical activity in these cells can be recorded extracellularly. The spontaneous firing of neurons is captured from each electrode on a microsecond timescale providing both temporally and spatially precise data. […] The CCTE_Shafer_MEA_dev assay uses primary cultures of rat cortical neurons. Recordings are made on days post-plating 5, 7, 9 and 12. As these cultures mature over time, neural networks develop functional activity and form cohesive networks in which electrical activity can be highly coordinated. CCTE_Shafer_MEA_dev_firing_rate_mean is 1 of 19 assay components of the CCTE_Shafer_MEA_dev assay. It measures the frequency of spikes (action potential firings) as the total number of spikes divided by the length of the recording in a microelectrode array (MEA) using Axion Biosystems Maestro 768 channel amplifier with the AxIS adaptive spike detector. The firing rate is averaged across the active electrodes to report a well-mean value. To collapse across multiple recordings made on days post-plating 5, 7, 9 and 12, the trapezoidal area-under-the-curve of the component is calculated.Data from the assay component CCTE_Shafer_MEA_dev_firing_rate_mean was analyzed into 1 assay endpoint. This assay endpoint, CCTE_Shafer_MEA_dev_firing_rate_mean, was analyzed in the negative analysis fitting direction relative to DMSO as the negative control and baseline of activity. Using a type of functional reporter, gain or loss-of-signal activity can be used to understand electrical activity.
# On the day prior to culture, each well was coated thoroughly with 150 uL of 0.05% polyethyleneimine (PEI, Sigma Cat P3143) in 50 mM HEPES (Sigma Cat H7523) at a pH of 8. The plate was incubated at 37C for one hour. PEI was rinsed out with 500 uL of sterile water three times. Plates were stored at 4C until the day of culture. This culture was plated at a seeding density of 1.5 x 10^5 cells/well on a 48-well MEA plate, prepared as described above. Cells were administered via a 25 uL media/laminin ([…]; Sigma Cat L2020-1MG) drop directly onto the microelectrode array, as adding the cells with the laminin results in better attachment than pre-coating with laminin. After 2 hours, an additional 475 uL of cortical media was added and the cells returned to the incubator. Exposure starts at day 0 of plating and is continued over twelve days of network development until the experiment is terminated. Cells are fed with fresh medium on DIV 5 and 9, following the recordings on those days. The entire volume of media in the well is exchanged and any vehicle or compound treatment is renewed. Complete details are found in OP-NHEERL/ISTD/SBB/TJS/2015-03-r0 (available on request, email shafer.tim@epa.gov). Measurement of the electrical activity is non-invasive, and recordings can be made from the same plate over multiple different days of the culture. In cortical neurons, this allows for the measurement of extracellular action potentials over the period during which networks form in the MEA plate.
Compound,outcome,AC50
O=S(=O)(O)CCC(F)(F)C(F)(F)C(F)(F)C(F)(F)C(F)(F)C(F)(F)C(F)(F)C(F)(F)F,inactive,–
OCC(F)(F)C(F)(F)C(F)(F)C(F)(F)C(F)(F)C(F)(F)C(F)(F)C(F)(F)CO,inactive,–
OCC(F)(F)C(F)(F)C(F)(F)C(F)(F)C(F)(F)C(F)(F)CO,inactive,–
OCC(O)CC(F)(F)C(F)(F)C(F)(F)C(F)(F)F (centres undefined),inactive,–
NC(=O)C(F)(F)C(F)(F)C(F)(F)C(F)(F)C(N)=O,inactive,–
FC(F)(F)C(F)(F)C(F)(F)C(F)(F)C(F)(F)C(F)(F)C(F)(F)CCI,inactive,–
CO[Si](C)(CCC(F)(F)C(F)(F)C(F)(F)C(F)(F)C(F)(F)C(F)(F)F)OC,inactive,–
C=CC(=O)OCC(F)(F)C(F)(F)C(F)(F)COC(=O)C=C,–,4.71 µM (active)
C=CC(=O)OCCC(F)(F)C(F)(F)C(F)(F)C(F)(F)F,inactive,–
OCCCCC(F)(F)C(F)(F)C(F)(F)C(F)(F)F,inactive,–
NC(=O)C(F)(F)C(F)(F)C(F)(F)F,inactive,–
NC(=O)C(F)(F)C(F)(F)C(F)(F)C(F)F,inactive,–
CNS(=O)(=O)C(F)(F)C(F)(F)C(F)(F)C(F)(F)C(F)(F)C(F)(F)C(F)(F)C(F)(F)F,inactive,–
OC(O)C(F)(F)C(F)(F)F,inactive,–
CCN(CCO)S(=O)(=O)C(F)(F)C(F)(F)C(F)(F)C(F)(F)C(F)(F)C(F)(F)C(F)(F)C(F)(F)F,inactive,–
NC(O)(C(F)(F)F)C(F)(F)F,inactive,–
O=S(=O)(O)CCC(F)(F)C(F)(F)C(F)(F)C(F)(F)F,inactive,–
OCC(F)(F)C(F)(F)C(F)(F)CO,inactive,–
O=C(O)C(F)(F)C(F)(F)C(F)(F)OC(F)(F)F,inactive,–
